JMJD2A Tudor: inhibitors of human JMJD2A Tudor domain. 390,000 compounds, 4.4% hits. Potency, µM (highest dose often 114 µM), for the others: at the top dose activity change, negative = inhibition, most hits filed as inhibitors. AlphaScreen JMJD2A-Tudor / H3K4me3 peptide binding. O75164; note: % is set by controls: 0 for no effect and ±100 for the full control effect; nearly all actives have a fitted effect of over 50% in size
Sfp inh: blocks B. subtilis Sfp PPTase activity; Biochemical Sfp PPTase activity, qHTS; Potency, µM, without a hit: largest response in the series, negative = inhibition, actives largely listed as inhibitors; 310,000 compounds, 3.5% hits; AID 1490;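 note: the enzyme is Sfp with the accession as filed and its product quenches rhodamine fluorescence; 0% = enzyme reaction without inhibitor and -100% = no enzyme wells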
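Buffer: 50 mM Hepes-Na pH 7.6, 10 mM MgCl2, 0.01% Nonidet P-40, 0.01% BSA. Enzyme 15 nM, pre-exposed to compound 15 min; substrates then added and fluorescence change tracked over 30 min.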
G9a block: G9a (human) methyltransferase inhibition; G9a H3K9 monomethylation, AlphaScreen, 2 h; Potency, µM (series often up to 102 µM), for inactives: top-dose activity, negative = inhibition, actives largely listed as inhibitors; 350,000 compounds, 8.8% hits; AID 504332; note: % is set by controls: 0 for no effect and ±100 for the full control effect; nearly all actives have a fitted effect of over 75% in size
Target sequence (Q96KQ7 913-1193 limits assumed): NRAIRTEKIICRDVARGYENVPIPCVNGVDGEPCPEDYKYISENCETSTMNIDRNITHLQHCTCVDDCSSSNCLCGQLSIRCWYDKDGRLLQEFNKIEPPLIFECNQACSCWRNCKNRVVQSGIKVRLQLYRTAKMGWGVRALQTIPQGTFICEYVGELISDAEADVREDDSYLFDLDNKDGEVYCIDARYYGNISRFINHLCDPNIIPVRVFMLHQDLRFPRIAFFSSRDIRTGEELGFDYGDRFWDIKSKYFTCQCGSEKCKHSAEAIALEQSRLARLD
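Compounds were preincubated with 20 nM G9a for 15 min, after which biotinylated H3K9 peptide (500 nM) and SAM (20 uM) started a 2 h room-temperature reaction. Monomethylated product was quantified by antibody-based AlphaScreen chemiluminescence.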
L3MBTL1 block: inhibitors of human L3MBTL1; Potency, µM (titrated, usually from 57.1 µM), without a hit: at the top dose activity, negative = inhibition, hits mostly inhibitors; 230,000 compounds, 0.66% hits; AlphaScreen L3MBTL1–H3K9me1 peptide binding; Q9Y468; note: % is set by controls: 0 for no effect and ±100 for the full control effect; nearly all actives have a fitted effect of over 60% in size
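First, the protein-peptide complex forms for 30 min at room temperature (L3MBTL1 50 nM, biotinylated H3K9me1 peptide 75 nM). Next, compounds are pin-transferred and incubated 30 min. Finally, AlphaScreen beads are added and read after 30 min.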
BAZ2B block: blocks human BAZ2B | Potency, µM (titrated, usually from 114 µM), inactives show at the highest dose activity change, negative = inhibition, usual class: inhibitors | AlphaScreen BAZ2B-H3K14Ac peptide displacement | Q9UIF8 | 360,000 compounds, 4.4% hits | AID 504333; note: % is set by controls: 0 for no effect and ±100 for the full control effect; nearly all actives have a fitted effect of over 60% in size
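BAZ2B (50 nM) with biotin-H3(5-23)K14Ac peptide (50 nM) in PBS pH 7.4, 0.01% Tween-20, preformed 30 min, then compound 30 min at room temperature; top concentration 110uM. AlphaScreen streptavidin donor/nickel chelate acceptor beads (10 ug/mL final), 20 min dark, signal read.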
HP1b binding inh: blocks HP1-beta chromodomain binding to methylated histone tails. P83916. AlphaScreen HP1-beta / biotin-H3K9me3 peptide binding. Potency, µM (doses to about 114 µM), for inactives: top-dose activity change, negative = inhibition, actives largely listed as inhibitors. 390,000 compounds, 0.56% hits. AID 540317; note: nearly all actives have a fitted effect of over 70% in size
Target sequence (P83916 whole entry, looked up): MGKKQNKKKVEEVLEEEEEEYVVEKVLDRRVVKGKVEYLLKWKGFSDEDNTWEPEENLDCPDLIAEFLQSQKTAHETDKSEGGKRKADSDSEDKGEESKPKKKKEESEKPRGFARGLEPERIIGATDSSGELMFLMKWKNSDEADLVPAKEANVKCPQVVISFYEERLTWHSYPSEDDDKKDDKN
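Compound inhibition of the preformed complex between 50 nM HP1-beta and 50 nM biotinylated H3K9me3 peptide was read by AlphaScreen. Buffer was PBS pH 7.4 with 0.01% Tween-20. Incubations ran 30 min at room temperature, with 10 ug/mL donor/acceptor beads.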
An asterisk follows results filed as active; ? = inconclusive; . = no result given; ! = a repeat was not active; [ ] = another dose, or the depositor's remark. Only some compounds are listed: those with a hit (about 12% of all), similar ones and a draw of the others. Calls come from the whole dose curve; as a rule, active = well fitted curve in the direction sought with a large enough effect; inconclusive = small, poorly fitted or top-dose-only effect, or another doubt; inactive = no such curve, though single readings can be large; an effect the other way counts as inactive or inconclusive. Potency is the fitted concentration of half-maximal effect.

SMILES	JMJD2A Tudor	Sfp inh	G9a block	L3MBTL1 block	BAZ2B block	HP1b binding inh
Cc1ncc(C[n+]2csc(CCOC(=O)C34CC5CC(CC(C5)C3)C4)c2C)c(N)n1	-5%[11.4 µM]	13%	-3%	1%	-34%	39%
Cc1ccc(NC(=O)C2CCN(S(=O)(=O)c3ccccc3)CC2)cc1	-2%	14%	?	9%	-16%	14%
C=CCOc1ccc(C(=O)Nc2ccccc2C(=O)NCc2cccnc2)cc1	-19%	-7%	71µM*	.	-12%	8%
Cc1cccc2cc(C(c3nnnn3CC3CCCO3)N3CCCC4(CCCCC4)C3)c(=O)[nH]c12 (stereo unspecified)	.	21%	-10%[59 µM]	2%	5%	.
COc1ccc(-c2csc(CCN3N=C(C)CC3=O)n2)cc1	?	3%	32µM*	.	40µM*	2%
COc1ccccc1Nc1nc(C)cs1	-15%	45µM*	3%[2.33 µM]	4%	79µM*!	-21%
Cc1cc(N)c2ccccc2[n+]1CCCCCCCCCCCCCC[n+]1c(C)cc(N)c2ccccc21	.	.	0.4µM*	.	.	.
O=C(O)/C(=C/c1ccco1)NC(=O)c1ccccc1	?	-19%	45µM*	?	-30%	-3%
O=C(Nc1ccc(S(=O)(=O)N2CCOCC2)cc1)c1ccc2c(c1)S(=O)(=O)c1ccccc1C2=O	-15%	21%	1%[12.7 µM]	5%	-2%	13%
COc1cc(OC)c(NC(=O)c2c(C)nn(-c3ccc(C)cc3)c2-n2cccc2)cc1Cl	-24%	.	-18%[59 µM]	.	-35%	-6%
Cc1nc2c(C)cccn2c1/C(O)=C1\C(=O)C(=O)N(CCN(C)C)C1c1cccs1 (stereo unspecified)	0%	.	.	.	.	14%
CCCn1c(SCC(=O)N2c3ccc(F)cc3CCC2C)nnc1-c1ccccn1 (stereo unspecified)	71µM*	-7%	-12%[59 µM]	-13%	5%	?
O=c1c(-c2ccc(Cl)cc2)nc2cnc(Nc3ccccc3)nc2n1C[C@H]1CCCO1	.	18%	-2%[0.501 µM]	.	.	.
Cc1cc(OCCCCNC(C)C)cc(C(C)C)c1	18µM*	-24%	28µM*	12%	?	?
Cc1ccc(-n2nc3c(c2NC(=O)C(C)(C)C)CS(=O)(=O)C3)cc1	7%	18%	17%	.	-3%	21%[57 µM]
O=C1N/C(=N/Nc2ccccc2)S/C1=C\c1ccccc1	45µM*	25µM*	7.9µM*	-28%	40µM*	?
Cc1nc([N+](=O)[O-])c(SCC(O)CCl)n1Cc1ccc(Cl)cc1 (stereo unspecified)	-20%[11.4 µM]	23%	28µM*	-3%	-36%	24%
COc1ccc2sc(N(CCCN(C)C)C(=O)c3ccc(S(=O)(=O)N4CCCc5ccccc54)cc3)nc2c1	20µM*	.	40µM*	-21%	28µM*	?
Nc1ncc(S(=O)(=O)NCc2ccc(Cl)cc2)cn1	-12%	.	1%[59 µM]	.	4%	18%[57 µM]
CCOC(=O)/C=C1\Nc2ccccc2SC1=O	-12%	-3%	14%[12.7 µM]	.	2%	29%
CCC1CN(C(=O)N2CCC(C(=O)NCc3ccc(OC)cc3OC)CC2)c2ccccc2O1 (stereo unspecified)	-17%	5%	.	.	-10%	51%
Cc1ccc(S(=O)(=O)N2CCOCC2)cc1NC(=O)CSc1nnc(COc2ccccc2F)n1N	-19%	.	.	.	.	17%
Cc1ccc(NC(=O)N2CCN3CCCCC3C2)cc1C (stereo unspecified)	6%	.	0%[59 µM]	.	-10%	32%
COC(=O)N/N=C(C)\C=C\c1ccco1	-12%	10%	?	3%	-3%	37%
COc1cc(C=c2c3ccccc3n3c2cc(-c2ccccc2)[n+]3C)cc(OC)c1OC	32µM*	.	.	.	.	?
SMILES	JMJD2A Tudor	Sfp inh	G9a block	L3MBTL1 block	BAZ2B block	HP1b binding inh
CCCN1C(=O)c2[nH]nc(-c3ccccc3O)c2C1c1ccc(OCc2ccccc2)c(OCC)c1 (stereo unspecified)	-3%	.	18%[59 µM]	.	-14%	63%
Cc1ccccc1NC(=O)c1c(NC(=O)c2ccco2)sc2c1CCC(C(C)(C)C)C2 (stereo unspecified)	-4%	.	?	.	4%	17%
O=C(COC(=O)C1CCN(c2ccc(C(F)(F)F)cn2)CC1)Nc1ccc(F)cc1[N+](=O)[O-]	?	.	11µM*	-20%	?	?
c1ccc2c(c1)CCOC2CNCCCN1CCCCC1 (stereo unspecified)	-12%	15%	22µM*	-8%	-1%	38%
Cc1ccc(S(=O)(=O)Nc2ccccc2F)cc1C(=O)OC(C)C(=O)N1CCOCC1 (stereo unspecified)	-1%	.	8%[12.7 µM]	-2%	-1%	9%
COC(=O)c1cccc(NC(=O)C(C)(C)C)c1	-8%	0%	.	6%	0%	24%
CC1=CC(C)(C)N2C(=O)C3(NCCc4c3[nH]c3ccccc43)c3cc(C)cc1c32 (stereo unspecified)	-16%[11.4 µM]	-11%	?	.	56µM*	-2%
COc1ccc(Nc2cc(C)c3c(O)cccc3n2)cc1	-28%[11.4 µM]	?	.	.	45µM*	-13%
Cc1ccc(S(=O)(=O)Cn2nnnc2C(C(C)C)N2CCc3ccccc3C2)cc1 (stereo unspecified)	28µM*	-29%	?	-10%	?	3%
CC(=O)c1cccc(NS(=O)(=O)c2ccc3[nH]c4c(c3c2)CCCCCC4)c1	?	.	?	.	-27%	3%[57 µM]
CCOc1ccc2oc(C(=O)OCC(=O)NC3CCCCC3)c(C)c2c1	-19%	.	-4%[12.7 µM]	-3%	-17%	25%
COc1ccc(C(=O)NN2CC(O)=C(c3nc4ccccc4n3C)C2=N)cc1OC	4.5µM*	-4%	15%	5%	-8%	23%
O=C1CS/C(=N/N=C/c2c[nH]c3ccccc23)N1	-16%	6%	45%	.	-36%	38%
COc1cc(C2C(C#N)=C(N)N(c3ccc(F)cc3)C3=C2S(=O)(=O)CC3)ccc1O (stereo unspecified)	-8%[11.4 µM]	-45%	?	.	-22%	?
CC(=O)Nc1ccc(OCc2cccc(C3Nc4ccccc4C(=O)N3Cc3ccco3)c2)cc1 (stereo unspecified)	89µM*	.	.	.	.	.
Cc1c(C)n(CC(O)CN2CCCCC2)c2ccccc12 (stereo unspecified)	1.6µM*	-25%	?	-8%	45µM*	?
O=C(COC(=O)C1CCN(S(=O)(=O)c2cc([N+](=O)[O-])ccc2Cl)CC1)Nc1ncc(Cl)cc1Cl	25µM*	-4%	-18%[0.501 µM]	-93%	32µM*	?
CN(C)c1ccc(C(CNC(=O)c2ccc(C#N)cc2)c2c[nH]c3ccccc23)cc1 (stereo unspecified)	40µM*	16%	10µM*	?	20µM*	?
O=C(Cc1cccs1)NC1(C(=O)NC2CCCC2)CCCCC1	-7%	10%	8%[59 µM]	12%	1%	45%
CCOc1ccc(OCCC(=O)OCC(=O)N2CCN(S(=O)(=O)c3ccc(Cl)cc3)CC2)cc1	?	-10%	.	.	50µM*	-20%
O=C(/C=C/c1ccccc1[N+](=O)[O-])Nc1cc(S(=O)(=O)N2CCOCC2)ccc1N1CCOCC1	-20%	.	.	.	.	17%
Cn1c(=O)c2cc(C(=O)NCCCN3CCN(c4ccccc4F)CC3)sc2c2ccccc21	-13%	.	3%[59 µM]	.	.	30%

High-throughput results as filed in PubChem.
